An excerpt weighted towards active compounds, which were near 5.3% of everything screened.
HP1b binding inh – HTS for Inhibitors of HP1-beta Chromodomain Interactions with Methylated Histone Tails. AlphaScreen HP1-beta / biotin-H3K9me3 peptide binding. Potency, µM (series often up to 114 µM), inactives show at the top dose activity change, negative = inhibition, hits mostly inhibitors. actives 0.56% (n = 390,000); note: potency is the fitted concentration of half-maximal effect; nearly all actives have a fitted effect of over 70% in size
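HP1-beta protein (50 nM final) preincubated 30 min at room temperature with biotinylated H3(1-18)K9me3 peptide (50 nM) in PBS pH 7.4, 0.01% Tween-20, then compound added for 30 min. AlphaScreen streptavidin donor/nickel chelate acceptor beads (10 ug/mL final), 30 min dark, luminescence read.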
BAZ2B inh – qHTS Assay for Inhibitors of BAZ2B. AID 504333, 2011. actives 4.4% (n = 360,000). Bromodomain adjacent to zinc finger domain protein 2B (Homo sapiens), Q9UIF8. AlphaScreen BAZ2B-H3K14Ac peptide displacement. Potency, µM (titrated, usually from 114 µM), inactives show at the top dose activity change, negative = inhibition, usual class: inhibitors; note: potency is the fitted concentration of half-maximal effect; % is set by controls: 0 for no effect and ±100 for the full control effect; nearly all actives have a fitted effect of over 60% in size
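BAZ2B (50 nM) with biotin-H3(5-23)K14Ac peptide (50 nM) in PBS pH 7.4, 0.01% Tween-20, preformed 30 min, then compound 30 min at room temperature; top concentration 110uM. AlphaScreen streptavidin donor/nickel chelate acceptor beads (10 ug/mL final), 20 min dark, signal read.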
CtBP-E1A inh – qHTS Assay for Inhibitors of the CtBP/E1A Interaction; AlphaScreen GST-E1A/His-CtBP binding, 1536-well; active compounds read low; activity change, % (concentration not given with the values); actives 0.49% (n = 340,000); in the data active = activity change below about -65%; inconclusive = mostly about -30% to -63%; note: % is set by controls: 0 for no effect and ±100 for the full control effect
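Homogeneous bead-based format: GST-tagged E1A captured on glutathione donor beads, His-tagged CtBP on nickel acceptor beads; compounds precede bead addition by 2 h at 37 °C.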
Six1-Eya2 blk – qHTS Assay for Inhibitors of the Six1/Eya2 Interaction; AlphaScreen GST-Six1/His-Eya2 binding, biochemical; active compounds read low; activity change, % (no concentration beside the values); actives 0.56% (n = 360,000); in the data active = activity change below about -65%; inconclusive = mostly about -30% to -63%; note: % is set by controls: 0 for no effect and ±100 for the full control effect
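AlphaScreen with GST-Six1 and His-Eya2 (5X mix: 250 nM and 500 nM), glutathione donor and nickel acceptor beads; buffer 50 mM Tris pH 8.0, 300 mM NaCl, 1 mM TCEP; 1 h at 37 C in the dark.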
TDP1 inh – qHTS Assay for Inhibitors of Tyrosyl-DNA Phosphodiesterase (TDP1); Tyrosyl-DNA phosphodiesterase 1 (Homo sapiens), Q9NUW8; recombinant TDP1, AlphaScreen DNA substrate cleavage; Potency, µM (series often up to 130 µM), without a hit: at the top dose activity change, negative = inhibition, actives largely listed as inhibitors; actives 0.28% (n = 350,000); note: potency is the fitted concentration of half-maximal effect; % is set by controls: 0 for no effect and ±100 for the full control effect; nearly all actives have a fitted effect of over 40% in size
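E. coli-derived human Tdp1, 1 nM final. Cpd preinc 15 min RT; substrate 15 nM final, 5 min RT; AS bead mix 10 ug/ml final, 10 min RT. Signal loss = tyrosine-FITC cleavage. No-enzyme wells = max signal.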
JMJD2A Tudor inh – qHTS Assay for Inhibitors of JMJD2A-Tudor Domain | actives 4.4% (n = 390,000) | AlphaScreen JMJD2A-Tudor / H3K4me3 peptide binding | Lysine-specific demethylase 4A (Homo sapiens), O75164 | Potency, µM (series often up to 114 µM), for inactives: at the highest dose activity change, negative = inhibition, most hits filed as inhibitors; note: potency is the fitted concentration of half-maximal effect; % is set by controls: 0 for no effect and ±100 for the full control effect; nearly all actives have a fitted effect of over 50% in size
* hit, by the source's call; ? = inconclusive; · = no result shown; [ ] = dose if it differs, or a comment. Unless noted, calls come from the whole dose curve; as a rule, active = well fitted inhibition curve with a large enough effect; inconclusive = small, poorly fitted or top-dose-only effect; inactive = no such curve, though single readings can be large or run the other way.

SMILES	HP1b binding inh	BAZ2B inh	CtBP-E1A inh	Six1-Eya2 blk	TDP1 inh	JMJD2A Tudor inh
COc1ccc(C(=O)c2oc3ccccc3c2NC(C)=O)cc1	49.4%	7.9%	9.2	11.6	-3.1%	7.9%[57.1 µM]
COc1cccc(-c2nc(S(=O)(=O)c3ccc(C)cc3)c(N3CCCCCC3)o2)c1	-15.3%	?	·	·	1.1%	-22.3%
NC(=O)[C@@H]1CC2(CC(c3cccc(NC(=O)[C@H]4CCC(=O)N4)c3)=NO2)CN1C(=O)COc1ccc(Cl)cc1 (stereo partly specified)	4.5%	79.4µM*	4.8	0.2	4.7%	?
O=Cc1ccc(-c2ccccc2OC(F)(F)F)o1	21.0%	-1.8%	0.1	11.7	0.7%	3.1%
O=C(Cn1nc2ccccc2n1)N/N=C/c1cc(Cl)cc([N+](=O)[O-])c1O	-18.8%	20µM*	?	?	0.0%	50.1µM*
O=C(N/N=C/c1ccccc1O)C1CC(=O)N(c2ccc(F)cc2)C1 (stereo unspecified)	37.1%	-1.3%	?	-69.9*	·	-12.7%
Cc1cccc(C(=O)NNC2=C(C(=O)C(F)(F)F)CCC2)c1O	-22.0%	17.8µM*	-25.1	-1.8	7.0%	79.4µM*
O=C1NC(=O)/C(=C\c2ccc(Br)o2)S1	19.6%	-36.1%	·	0.9	·	?
COc1ccc(CN2CCN(Cc3c[nH]c4ccccc34)CC2)c(OC)c1	·	·	-10.6	-0.8	·	·
O=C(O)CSC1=NS(=O)(=O)c2ccccc21	?	·	·	·	-3.4%	17.8µM*
CC(C)c1ccc(NC2CCCN(C(=O)CN3CCCC3=O)C2)cc1 (stereo unspecified)	57.3%	-21.2%	1.6	2.9	3.5%	-20.3%
COC(=O)C1=C(C(=O)OC)[C@@H]2N(C)c3ccc(OC)cc3[C@@]23C[C@@H](C(=O)OC)N(C(=O)c2ccc(Br)cc2)C3=N1	-23.3%	20µM*	-17.5	-16.4	4.4%[21 µM]	12.6µM*
CCOc1ccccc1NC(=O)Cc1coc2c(C)c(C)ccc12	32.2%	3.3%	·	·	-4.9%	45.8%
Nc1ncc(S(=O)(=O)NCc2ccc(Cl)cc2)cn1	18.1%[57 µM]	4.5%	·	·	2.2%	-12.3%
Cc1c(C)n(CC(O)CN2CCN(C)CC2)c2ccccc12 (stereo unspecified)	3.7%[57 µM]	-35.0%	·	-6.4	3.3%	-30.9%
c1ccc(SCCOCCN2CCOCC2)cc1	19.4%	-6.1%	10.2	6.1	2.7%	-5.0%
CSc1ncc(C(=O)Nc2ccccc2C(=O)c2ccccc2)c(C)n1	-18.5%	-16.3%	·	·	8.7%	-36.0%
COc1ccc(OCCCCN(C)Cc2ccccc2)cc1	?	70.8µM*	3.9	-16.1	·	20µM*
C[C@@H]1Cc2c(O)c(O)cc(O)c2C(=O)O1	?	?	2.1	-6.0	·	56.2µM*
Cc1ccc(NC(=O)c2ccc(Cl)c(N3C(=O)C=CC3=O)c2)cc1	?	22.4µM*	-7.5	2.3	10.4%	7.94µM*
COCCCn1c(O)c(/C=C2\N=C(C#N)C(=Nc3ccc(C)cc3)O2)sc1=S	?	10µM*	-12.5	-19.9	8.4%	?
Nc1ccc2nc(C3CCCCC3)[nH]c2c1	12.7%	56.2µM*	0.3	2.0	-2.5%	-17.4%
CCc1nc(N)nc(N)c1-c1ccc(N(C)Cc2ccccc2)c([N+](=O)[O-])c1	-37.4%	·	-24.0	-28.5	·	44.7µM*
COCCCNC(=O)COc1ccc(Br)cc1Cl	27.4%	-5.3%	8.3	7.6	2.2%	-6.3%
CCOc1cc(/C=N/Nc2cc(C)nc(-n3nc(C)cc3C)n2)ccc1O	117.1%	?	?	-19.5	79.4µM*	?
SMILES	HP1b binding inh	BAZ2B inh	CtBP-E1A inh	Six1-Eya2 blk	TDP1 inh	JMJD2A Tudor inh
O=C(COC(=O)c1ccc2ncsc2c1)Nc1cc(Cl)ccc1F	33.6%	-5.1%	0.6	-1.4	3.0%	-2.0%
COc1ccc(-c2ccc(CCC(=O)O)o2)cc1	-24.5%	-30.3%	16.6	-3.4	4.8%	79.4µM*
CCc1nnc(NC(=O)c2cc(C)nc3ccccc23)s1	13.0%	-17.6%	-5.1	-2.6	0.0%	-17.3%
CNc1cc([N+](=O)[O-])ccc1N/C=C/C(=O)c1cccs1	-7.0%	50.1µM*	-12.0	-27.7	10.0%	?
COc1ccc(-c2n[nH]c(=S)nc2-c2ccc(OC)cc2)cc1	13.3%	?	-1.5	-2.7	·	-33.5%
Cc1ccc(-c2n[nH]c(=S)n2/N=C/c2ccc(C(=O)O)cc2)cc1	34.4%	-15.8%	-10.0	0.6	·	3.16µM*
COc1ccc(N2C3=C(CC4=C2CC(C)(C)CC4=O)C(=O)CC(C)(C)C3)cc1	-5.1%	0.3%	8.2	-3.5	3.4%	?
COc1ccc(CCNCc2cc(C)n(-c3ccc(OC)cc3)c2C)cc1	?	28.2µM*	·	-21.4	·	20µM*
CC(=O)N1CC2(CC2)CC1c1ccccc1 (stereo unspecified)	·	·	·	·	6.3%	·
COc1ccc(N2CC(C(=O)OCC(=O)c3ccc(C)cc3)CC2=O)cc1 (stereo unspecified)	28.3%	-10.7%	·	5.2	-10.3%	-3.9%
CC(C)(C)OC(=O)NCc1n[nH]c(=S)n1C1CC1	29.9%	9.0%	1.9	-4.7	·	28.2µM*
O=C(C=Cc1ccccc1)c1cc(Br)ccc1O	23.0%	·	-0.1	29.7	·	19.9%
Cc1c(Cl)cccc1NC(=O)CCn1nc(C)c2c(C)n(-c3ccccc3)nc2c1=O	42.1%	1.4%	·	·	0.0%	-0.3%
C=C(C)C(=O)Nc1cccc(C2=NOC3(C2)C[C@@H](C(N)=O)N(C(=O)c2ccc(Cl)cc2)C3)c1 (stereo partly specified)	7.94µM*	11.2µM*	4.0	-29.8	12.6µM*	7.08µM*
O=C(c1ccc(Cl)c(S(=O)(=O)NCc2ccco2)c1)N1CCN(c2ccccc2F)CC1	-32.4%	-10.2%	-4.0	-2.5	7.9%	56.2µM*
COc1ccc(C(NC(=O)/C=C/c2ccco2)c2ccc(OC)cc2)cc1	?	50.1µM*	2.4	-14.0	-10.5%	?
CCc1ccc(NC(=O)C(=O)NCC(c2cccnc2)N2CCN(C)CC2)cc1 (stereo unspecified)	17.3%	44.7µM*	·	·	6.5%	56.2µM*
O=C(O)c1cccc(N/N=C(\N=Nc2ccccc2)c2ccccc2)c1	35.5µM*	14.1µM*	?	?	14.7%	39.8µM*

Bioassay records deposited in PubChem by National Center for Advancing Translational Sciences (NCATS).
